The list is not random: actives were taken first. Their share in the collection is about 6.5%.
Marburg entry inh – blocks Marburg virus binding to or entry into cells; Marburg virus pseudotyped entry inhibition, cell reporter; Potency, µM (titrated, usually from 37.8 µM), for inactives: at the top dose activity change, negative = inhibition, hits mostly inhibitors; hit rate 1.8% among 300,000; AID 540276; calls by dose curve; tested in HEK293 cells; note: potency is the fitted concentration of half-maximal effect
FMDV inh – blocks foot and mouth disease virus. FMDV antiviral cell-based qHTS. Potency, µM (series often up to 57.9 µM), without a hit: at the top dose activity change, negative = inhibition, most hits filed as inhibitors. hit rate 1.2% among 410,000; calls by dose curve; tested in HEK293T cells; note: read-out not given here; potency is the fitted concentration of half-maximal effect; nearly all actives have a fitted effect of over 45% in size
VACV Venus inh – inhibitors of vaccinia virus (Venus reporter). Vaccinia virus Venus reporter expression, fluorescence. Potency, µM (top dose mostly 36.5 µM), inactives show at the highest dose activity change, negative = inhibition, usual class: inhibitors. hit rate 0.46% among 330,000. AID 720580; calls by dose curve; tested in A549 cells; note: potency is the fitted concentration of half-maximal effect; nearly all actives have a fitted effect of over 30% in size
Vaccinia mCherry – inhibitors of vaccinia virus infection (mCherry reporter signal). Vaccinia virus mCherry reporter infection, fluorescence. AID 720579. hit rate 0.63% among 310,000. Potency, µM (titrated, usually from 36.5 µM), for inactives: top-dose activity change, negative = inhibition, hits mostly inhibitors; calls by dose curve; tested in A549 cells; note: potency is the fitted concentration of half-maximal effect; nearly all actives have a fitted effect of over 35% in size
LASV entry inh – blocks Lassa virus binding to or entry into cells. AID 540256. hit rate 1.2% among 300,000. Lassa virus pseudotype entry inhibition, cell reporter. Potency, µM (titrated, usually from 37.9 µM), for the others: at the highest dose activity change, negative = inhibition, usual class: inhibitors; calls by dose curve; tested in HEK293 cells; note: potency is the fitted concentration of half-maximal effect; nearly all actives have a fitted effect of over 50% in size
HCMV inh – blocks human cytomegalovirus replication. HFF cells, HCMV-luciferase reporter, 72 h; hits give low values. activity change, negative = inhibition, % at 57.5 µM. hit rate 4.5% among 410,000; in the data active = activity change below about -60%; inconclusive = no clear call, values can overlap the other calls; inactive = above about -39%
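After 16 h attachment at 37C, HFF cells received test compound and HCMV-luciferase (1 PFU/cell); reporter luminescence read 72 h later, data normalized against buffer-only and known inhibitor Salinomycin.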
An asterisk follows results filed as active; [ ] = dose if it differs, or a comment. % is set by controls: 0 for no effect and ±100 for the full control effect.

Results for CC1CCOC(=O)C=CC=CC(=O)OC2CC3OC4C5OC5(C)C(O)CC4(COC(=O)C1O)C2(C)C31CO1 (centres undefined) ?
Marburg entry inh: inconclusive; HCMV inh: -98*

What do the screens show for `Cc1ccc(-c2cc(-c3ccccc3Cl)c(C#N)c(N)n2)o1`?
Marburg entry inh: -3%[46.1 µM]; FMDV inh: inconclusive; VACV Venus inh: 3%; Vaccinia mCherry: -13%; LASV entry inh: -5%; HCMV inh: -37

Results for O=C(c1ccc(CS(=O)c2ccccc2Cl)o1)N1CCN(c2cccc(Cl)c2)CC1 (centres undefined) ?
FMDV inh: -19%; VACV Venus inh: -26%; Vaccinia mCherry: -10%; LASV entry inh: inconclusive; HCMV inh: -93*

Results for S=C(NN=C(c1ccccc1)c1ccccn1)N(Cc1ccccn1)Cc1ccccn1 ?
Marburg entry inh: 0.63µM*; FMDV inh: -20%; VACV Venus inh: inconclusive; Vaccinia mCherry: 2.5µM*; LASV entry inh: inconclusive; HCMV inh: -97*

What do the screens show for `Cc1ncoc1C(=O)N1CCOc2ccc(CN3CCN(c4ccccn4)CC3)cc2C1`?
FMDV inh: -17%; VACV Venus inh: -9%; Vaccinia mCherry: -11%

Results for CN1CCCC(CNC(=O)c2cnn(-c3nccc(-c4cccs4)n3)c2C2CC2)C1 (centres undefined) ?
FMDV inh: -15%; VACV Venus inh: -1%; Vaccinia mCherry: -12%

How did C[C@]12CCCCC3=CC(=O)C=C[C@@]31OCC2 do in these assays?
HCMV inh: 0

How did COc1ccc(NC(=O)CN2CCN(Cc3ccccc3)S2(=O)=O)c(OC)c1 do in these assays?
FMDV inh: 0%; VACV Venus inh: -6%; Vaccinia mCherry: -13%; LASV entry inh: -3%[46.1 µM]; HCMV inh: 20

What do the screens show for `CC(C)c1ccc(C(=O)NC(=S)NCc2cccnc2)cc1`?
Marburg entry inh: -19%; FMDV inh: -27%; VACV Venus inh: -14%; Vaccinia mCherry: -22%; LASV entry inh: -21%; HCMV inh: -74*

Results for COc1ccc(C(=O)Nc2nc3ccccc3s2)c(OC)c1 ?
Marburg entry inh: inconclusive; FMDV inh: 0.13µM*; VACV Venus inh: -14%; Vaccinia mCherry: 1%; LASV entry inh: inconclusive; HCMV inh: -97*

How did COc1ccc(OC)c([C@H]2C(C(=O)c3sc(C)nc3C)=C(O)C(=O)N2CCN2CCOCC2)c1 do in these assays?
Marburg entry inh: -11%[46.1 µM]

Results for COc1cccc(NC(=O)CN(c2cccc(C(F)(F)F)c2)S(C)(=O)=O)c1 ?
Marburg entry inh: inconclusive; FMDV inh: -7%; LASV entry inh: inconclusive; HCMV inh: 11

What do the screens show for `CCOCCCn1c(SCC(=O)Nc2cccc(S(=O)(=O)NC3=NCCCCC3)c2)nc2ccccc2c1=O`?
FMDV inh: -9%; HCMV inh: -9

Results for CCN(CC)c1ccc(CN(C)CCc2ccc(OC)c(OC)c2)cc1 ?
Marburg entry inh: inconclusive; FMDV inh: -14%; VACV Venus inh: -16%; Vaccinia mCherry: -2%; LASV entry inh: inconclusive; HCMV inh: -2

Results for O=c1[nH]nc(-c2ccc([N+](=O)[O-])o2)c(=O)[nH]1 ?
Marburg entry inh: inconclusive; FMDV inh: 0%; VACV Venus inh: 11%; Vaccinia mCherry: inactive; LASV entry inh: 18%[46.1 µM]; HCMV inh: -93*

Results for CCC1=Nc2cc(C(=O)NCCCOC)ccc2Sc2ccc(Br)cc21 ?
Marburg entry inh: inconclusive; FMDV inh: -4%; VACV Venus inh: inconclusive; Vaccinia mCherry: inconclusive; LASV entry inh: inconclusive; HCMV inh: -87*

Results for CCCN1C(=O)c2[nH]nc(-c3ccccc3O)c2C1c1ccc(OCc2ccccc2)c(OC)c1 (centres undefined) ?
Marburg entry inh: -21%[46.1 µM]; FMDV inh: inconclusive; VACV Venus inh: -26%; Vaccinia mCherry: inconclusive; LASV entry inh: inconclusive; HCMV inh: -84*

What do the screens show for `COc1cccc(CN2CCN3C=C(C(=O)NC4CCc5ccccc54)OC3=NC2=O)c1` (centres undefined)?
HCMV inh: 13

How did CC(C)C[C@H]1CN=C(Nc2ccccc2)N1CC1CCCC1 do in these assays?
FMDV inh: -16%; VACV Venus inh: -8%; Vaccinia mCherry: inactive; HCMV inh: 17

Results for Cc1ccc(-n2nc(C)c3c(C)cc(=O)n(CC(=O)NC(C)c4ccccc4)c32)cc1 (centres undefined) ?
FMDV inh: 0%; VACV Venus inh: 0%; Vaccinia mCherry: -4%; LASV entry inh: 8%[46.1 µM]; HCMV inh: 24

What do the screens show for `C=C(C)CO[C@H]1C=C[C@@H](c2ccccc2)O[C@H]1CO`?
Marburg entry inh: 2%[14.2 µM]

Results for O=C(C[n+]1cccc(Br)c1)c1cccc([N+](=O)[O-])c1 ?
VACV Venus inh: 2%; Vaccinia mCherry: -7%

Results for COC(=O)c1ccc(S(=O)(=O)N2CCc3ccccc32)cc1 ?
Marburg entry inh: 2.5µM*; FMDV inh: -12%; VACV Venus inh: -3%; Vaccinia mCherry: -14%; LASV entry inh: inconclusive; HCMV inh: -15

What do the screens show for `Cc1ccc(NC(=O)C[n+]2cc(-c3ccc(C)cc3)n3c2CCC3)cc1`?
Marburg entry inh: -3%[46.1 µM]; FMDV inh: 3%; VACV Venus inh: -15%; Vaccinia mCherry: -2%; LASV entry inh: -4%; HCMV inh: -8

How did COc1ccc(CCn2c(C)cc3c(c2=O)[C@H](c2ccc4c(c2)OCO4)C(C#N)=C(N)O3)cc1OC do in these assays?
Marburg entry inh: -28%

How did Cn1c(CCN2CCCCC2)nc2cc(NC(=O)COc3ccccc3)ccc21 do in these assays?
FMDV inh: -8%; HCMV inh: -73*

How did CCOC(=O)C(=Cc1cn(C)c2ccc(S(=O)(=O)N(C)C)cc12)C(=O)OCC do in these assays?
Marburg entry inh: -22%[46.1 µM]; FMDV inh: 32µM*; VACV Venus inh: -10%; Vaccinia mCherry: -29%; LASV entry inh: -6%[46.1 µM]; HCMV inh: 24

What do the screens show for `OCC1OC(n2cnc3c(NO)ncnc32)C(O)C1O` (centres undefined)?
VACV Venus inh: 7%; Vaccinia mCherry: 39%

How did COc1ccc(-c2nn(C)c3sc(C(=O)NCc4ccco4)cc23)cc1OC do in these assays?
Marburg entry inh: -1%; FMDV inh: -12%; VACV Venus inh: -5%; Vaccinia mCherry: -17%; LASV entry inh: 0%; HCMV inh: 13

Results for O=C(Nc1sc2c(c1C(=O)NCc1ccco1)CCCC2)c1cc(=O)c2ccccc2o1 ?
Marburg entry inh: 24%[46.1 µM]; FMDV inh: -25%; VACV Venus inh: -23%; Vaccinia mCherry: -29%; LASV entry inh: 23%[46.1 µM]; HCMV inh: -19

What do the screens show for `Cc1ccc(C2c3c(-c4ccccc4O)n[nH]c3C(=O)N2Cc2ccncc2)cc1` (centres undefined)?
Marburg entry inh: inconclusive; FMDV inh: 18%; LASV entry inh: -15%; HCMV inh: -39

What do the screens show for `CCN(CC)CCn1c(=N)n(CC(O)COc2ccccc2C)c2ccccc21` (centres undefined)?
Marburg entry inh: 3.2µM*; FMDV inh: 0%; VACV Venus inh: inconclusive; Vaccinia mCherry: inconclusive; LASV entry inh: inconclusive; HCMV inh: -99*

How did O=C(NCc1cccnc1)c1ccc(-c2ccc(F)c(F)c2)c2ccoc12 do in these assays?
FMDV inh: inconclusive; VACV Venus inh: -25%; Vaccinia mCherry: inconclusive; HCMV inh: -85*

Bioassay records deposited in PubChem by National Center for Advancing Translational Sciences (NCATS).
